Mdm2 MdmX PPI – inhibitors of human Mdm2/MdmX interaction. O15151+Q00987. SaOS-2 split-luciferase Mdm2/MdmX complementation, luminescence. inhibition, % at 8 µM. hit rate 3% among 330,000;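 active = inhibition of at least 50% at 8 µM in the primary screen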
Target sequence (O15151 whole entry, looked up): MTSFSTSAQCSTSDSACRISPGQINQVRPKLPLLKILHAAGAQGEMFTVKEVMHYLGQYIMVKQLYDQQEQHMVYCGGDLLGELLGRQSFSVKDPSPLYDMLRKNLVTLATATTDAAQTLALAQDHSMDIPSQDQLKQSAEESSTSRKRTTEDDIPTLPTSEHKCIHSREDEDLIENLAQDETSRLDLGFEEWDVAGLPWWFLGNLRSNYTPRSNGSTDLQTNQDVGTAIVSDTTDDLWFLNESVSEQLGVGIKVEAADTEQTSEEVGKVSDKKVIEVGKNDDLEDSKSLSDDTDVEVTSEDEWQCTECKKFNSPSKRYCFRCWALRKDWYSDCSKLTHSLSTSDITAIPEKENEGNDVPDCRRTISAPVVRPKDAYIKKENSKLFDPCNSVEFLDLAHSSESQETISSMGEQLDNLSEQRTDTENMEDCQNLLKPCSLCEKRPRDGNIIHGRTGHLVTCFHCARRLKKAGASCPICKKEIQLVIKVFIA
Target sequence (Q00987 whole entry, looked up): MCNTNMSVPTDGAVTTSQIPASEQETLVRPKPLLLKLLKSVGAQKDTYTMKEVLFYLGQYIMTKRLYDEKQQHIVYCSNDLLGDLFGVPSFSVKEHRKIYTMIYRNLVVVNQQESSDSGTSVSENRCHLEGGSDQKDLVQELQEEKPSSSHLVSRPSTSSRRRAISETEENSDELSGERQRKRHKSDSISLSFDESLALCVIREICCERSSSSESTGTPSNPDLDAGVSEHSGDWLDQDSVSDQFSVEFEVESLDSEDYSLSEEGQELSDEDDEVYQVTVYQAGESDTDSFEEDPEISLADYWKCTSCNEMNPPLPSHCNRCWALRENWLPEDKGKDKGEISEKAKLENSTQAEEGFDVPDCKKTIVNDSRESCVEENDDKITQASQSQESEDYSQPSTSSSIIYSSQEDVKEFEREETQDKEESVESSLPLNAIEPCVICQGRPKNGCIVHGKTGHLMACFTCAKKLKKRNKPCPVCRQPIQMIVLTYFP
Beta cell apopt – blocks beta cell apoptosis. INS-1E cytokine-induced death, ATP luminescence, 48 h; percent of positive-control rescue, neutral wells zero. protection from apoptosis, % (concentration not given with the values). hit rate 0.8% among 300,000. AID 435005;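 active = Every replicate reaches about 75%, or at least half do and their mean reaches it too, limit read from the data; inconclusive = At least half of replicates reach the limit but their mean does not; inactive = Under half of replicates reach the limit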;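 also: higher means more ATP so stronger rescue from cytokine killing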
Calb FLC – C. albicans growth modulation with fluconazole; growth inhibition, % (no concentration beside the values); hit rate 0.57% among 300,000; C. albicans CaCi-2 (fluconazole-resistant clinical isolate) + fluconazole, Alamar Blue growth, 48 h;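 active = growth inhibition above about 58% in most replicates, limit read from the data, passing the limit was not always enough; inconclusive = exactly half the replicates above a set limit; inactive = most replicates below a set limit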;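 also: all wells also contain fluconazole at 8 µg/ml as a sub-toxic cotreatment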
SKKanGAS inh – blocks kanamycin growth of S. pyogenes SKKanGAS strain; BacTiter-Glo, 6 h; inhibition, % at 7.5 µM; hit rate 1.3% among 300,000; AID 1662;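 active = mean replicate score, as percent of positive control median, at least 50; inconclusive = mean below 50 but one replicate at or above 50; inactive = mean and every replicate below 50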;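 also: strain carries kanamycin resistance gene driven by streptokinase promoter and grows in 40 µg/ml kanamycin; loss of luminescence reflects streptokinase promoter inhibition or plain growth inhibition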
MPTP block – blocks calcium-induced mitochondrial swelling; isolated mouse mitochondria, Ca2+ swelling absorbance, 30 min; inhibition, % at 10 µM; hit rate 1.4% among 360,000; AID 602449;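 active = inhibition of 50% or more, scaled per plate between neutral and stimulator controls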
CSC inhib – blocks cancer stem cells; hit rate 1.1% among 300,000; cancer stem cell-like cells viability, luminescence; inhibition, % at 7.5 µM; in the data active = inhibition above about 75%; inconclusive = no clear call, values can overlap the other calls; tested in HMLE shEcad cells
Numbers stand for hits; i = inactive; ? = inconclusive; nt = no result shown. Sampled rows, rich in hits. Any-hit rate of the full collection: about 5.4%.

SMILES	Mdm2 MdmX PPI	Beta cell apopt	Calb FLC	SKKanGAS inh	MPTP block	CSC inhib
C=CCNC(=S)/N=c1/ccccn1C	i	i	i	i	i	i
COc1ccc(-c2ccc(SC)nn2)cc1	i	i	i	i	i	80
O=C1CCC/C(=N/Nc2ccc(Cl)cc2)C1	i	i	105.7	i	i	i
O=C(CSc1ccccn1)Nc1ccc(N2CCOCC2)cc1	i	i	i	i	i	i
COc1ccc(OC)c(/C=C2\SC(=S)N(NS(=O)(=O)c3ccc(C)cc3)C2=O)c1	i	i	88.7	i	i	i
Cc1c(C#N)c2ncnc(N)c2n1-c1ccccc1	i	nt	nt	nt	i	i
Cc1ccc(N=C2SC(C(=O)Nc3ccc(OC(F)(F)F)cc3)C(N)=C2C(=O)Nc2c(C)cc(C)cc2C)cc1 (configuration not stated)	nt	99	nt	nt	i	106
Cc1ccc(C)c(N2CCN(C(=O)CCCOc3cc(=O)n(C)c4ccccc34)CC2)c1	i	94	i	i	i	i
O=C(O)C(Cc1c[nH]c2ccccc12)N1Cc2ccccc2C1=O (configuration not stated)	i	i	?	i	i	i
O=C(O)CCCn1cc(NC(=O)c2c(F)cccc2F)cn1	i	i	i	i	i	i
COc1cccc(-c2sc3ccc(OC)cc3c2C#CCC(C)O)c1 (configuration not stated)	i	i	nt	nt	i	113
Oc1ccc(Cl)cc1C1=NNC(c2ccc(Cl)cc2)C1 (configuration not stated)	i	i	i	96	i	i
CC1(C)CC(=O)C(C=NCC(N)=O)=C(O)C1	i	i	i	i	i	i
CC(C)N1CCN(C(=O)c2cccc(Cl)c2)CC1	i	i	i	i	i	i
Cc1cccc(CSc2ccc3nnc(-c4ccccn4)n3n2)c1	i	i	i	i	i	i
Nc1nnc(SCC(=O)OCC(=O)NC2CCCCC2)s1	i	i	i	i	i	92.4
FC(F)(F)c1ccc2c(c1)C1C=CCC1C(c1ccncc1)N2 (configuration not stated)	nt	nt	i	i	i	nt
O=C(CCN1CCCCC1=O)NC1CCCN(Cc2ccc(Cl)cc2)C1 (configuration not stated)	i	i	i	i	i	i
COc1ccccc1C1(CC(=O)N2CCCCC2)CCOC(C(C)C)C1 (configuration not stated)	i	i	?	i	i	i
O=C(CSc1n[nH]c(-c2ccc(S(=O)(=O)NC3CCCCC3)cc2)n1)N1CCCC1	i	i	i	i	i	i
Cc1sc(NC(=O)c2cc(-c3ccccc3)nc3ccccc23)c(C(N)=O)c1C	i	i	i	i	i	i
COc1ccc(N(CC(=O)NCCSCc2ccco2)S(=O)(=O)c2ccc(C)cc2)cc1	i	i	i	i	i	i
O=C(NCCOc1ccccc1)C1CCN(C(=O)Nc2ccccc2)CC1	nt	nt	nt	nt	i	nt
COC(=O)C1=NN(C(C)=O)C2(CC(=O)N(c3cccc(C)c3)C2=O)C1 (configuration not stated)	i	i	i	i	i	i
CCOc1cc(C(=O)NCc2ccccc2)ccc1OCC(=O)N1CCOCC1	i	i	98	i	i	nt
SMILES	Mdm2 MdmX PPI	Beta cell apopt	Calb FLC	SKKanGAS inh	MPTP block	CSC inhib
COc1ccc(NC(=O)C2CCN(S(=O)(=O)c3ccc(Br)s3)CC2)cc1OC	i	i	i	i	i	i
CCCCOc1ccc(S(=O)(=O)N2CCN(c3ccc(N4CCN(CC)CC4)nn3)CC2)cc1	i	nt	i	i	i	94.7
C/C(=N\Nc1nncc2ccccc12)c1ccc(O)cc1	i	i	i	i	i	i
CCn1cnc2cc([N+](=O)[O-])ccc21	i	i	i	i	i	i
COc1ccc(-n2c(=O)c3c4c(sc3n3c(=S)[nH]nc23)CCC4)cc1	i	i	i	65.0	i	i
COc1ccc([C@@H]2[C@@H]3C(=O)N(C(C)(C)C)C(=O)[C@@H]3[C@]3(Cc4ccccc4)C(=O)N(c4ccc(OC)cc4)C(=O)N23)cc1	i	i	i	i	i	i
Cc1cc(N2CCN(c3ccc(C(F)(F)F)cc3[N+](=O)[O-])CC2)c2ccccc2n1	i	i	i	i	i	97
O=C(OCc1ccco1)c1cccnc1	i	i	i	i	i	i
CCC1(C)Cc2ccccc2-c2c1c(=O)n(Cc1ccccc1)c1nnnn21 (configuration not stated)	i	i	i	69	i	135
Cc1ccc(-c2csc3ncnc(-n4cnc5ccccc54)c23)cc1	i	i	i	i	i	76.7
NC(=O)c1cccn(Cc2ccc(C(F)(F)F)cc2)c1=O	i	nt	i	i	i	i
Cc1ccc(OCCN2CCC2(C)C(=O)NCc2cccc3ccccc23)cc1 (configuration not stated)	nt	nt	nt	nt	i	nt
COCCCNC(=O)C[C@H]1C[C@H](C(=O)N2CCCCC2)[C@@]2(CCc3ccccc3)c3[nH]c4ccc(Cl)cc4c3CCN2C1=O	i	nt	nt	nt	i	nt
COc1ccccc1Oc1cn[nH]c1-c1ccc(OCC(=O)NN)cc1O	i	nt	i	50	i	nt
COc1cc(C(=O)NNC(=S)NC(=O)c2ccc(F)cc2)cc(OC)c1OC	i	i	i	83	i	i
Cc1ccc(-c2nn(-c3ccccc3)cc2/C=C2\SC(=S)N(CC(=O)O)C2=O)cc1	i	i	i	55	i	i
CCC1CCCCN1S(=O)(=O)c1ccc(NC(=O)C2CCN(C(=O)c3ccco3)CC2)cc1 (configuration not stated)	i	i	i	i	i	nt
Cc1ccc(-c2cc(-c3ccc(C)cc3O)[nH]n2)cc1	i	i	i	i	i	i
CCOc1cc(/C=C2\SC(=S)N(NS(=O)(=O)c3ccccc3)C2=O)ccc1O	i	i	88.3	i	i	i
CN(C)c1nc(N/N=C/c2ccccc2O)nc(Nc2ccc(F)cc2)n1	i	106	?	93	i	i
CCOC(=O)N1CCN(C(=O)C[C@@H]2C[C@@]3(C(=O)OCC)CCC=C3N(Cc3ccc(Cl)cc3Cl)C2=O)CC1	nt	nt	nt	nt	i	nt
CCCCCOc1ccc(/C=C/c2c([N+](=O)[O-])c(=O)n(C)c(=O)n2C)cc1	i	i	i	60	i	i
CCOc1ccc(N2C(=O)/C(=C/c3ccccc3)N=C2SC)cc1	i	i	i	i	i	i
CN1C(=O)/C(=C/c2ccccc2F)Sc2ccc(C(=O)N3CCCC3)cc21	i	i	i	71.4	i	i
CC1=C(C(=O)N2CCCC(C(=O)c3cccc(C(F)(F)F)c3)C2)OCCO1 (configuration not stated)	i	i	i	i	i	i
SMILES	Mdm2 MdmX PPI	Beta cell apopt	Calb FLC	SKKanGAS inh	MPTP block	CSC inhib
CCCCN1CC(COCc2ccccc2)Oc2cc(Br)ccc2S1(=O)=O (configuration not stated)	nt	nt	nt	nt	i	nt
O=c1c2c(n3nnnc3n1Cc1ccccc1)-c1ccccc1CC21CCCC1	i	i	i	65	i	i
O=C(Cc1c[nH]c2ccccc12)N/N=C/c1ccccc1O	i	i	i	i	i	i
CCCNC(=O)OC[C@H]1O[C@H](CCO/N=C/c2ccc(C(=O)N3[C@H](c4ccc(C)cc4)[C@@H](C)CC[C@H]3C(=O)OC)cc2)C=C[C@@H]1Oc1ccc(OC)cc1	i	i	i	i	nt	i
COc1ccc(Oc2c(-c3ccc(O)cc3O)n[nH]c2C)cc1	i	i	i	i	i	i
COc1ccccc1NC(=O)c1cc(=O)[nH]c2ccccc12	i	nt	i	i	i	i

Bioassay records: PubChem BioAssay, several laboratories
